Assay results from article PMC4552634, “A New Set of Chemical Starting Points with Plasmodium falciparum Transmission-Blocking Potential for Antimalarial Drug Discovery” (PLoS ONE, 2015).
Screen size: about 13,000 compounds; about 3,200 (25%) showed an effect of 50% or more. The list shows a part of the results.

Test system: P. falciparum stage V gametocytes
Set-up: BacTiter-Glo ATP luminescence viability of purified stage V gametocytes in 384-well plates, per cent inhibition versus DMSO
Settings: 48 h, 5 µM; inhibitor

SMILES	% Inhibition [%]
Cc1cc(N[C@@H](Cc2ccccc2)C(=O)NCc2cccc(F)c2)nc(NCCc2cccs2)n1 [TCMDC-134812]	147.6
COc1ccc(NC(=O)Nc2ccc(-c3cccc(-c4nc5c(C)cccc5[nH]4)c3)cc2)cc1 [TCMDC-133245]	-21.29
CCOc1ccc2nc3cc(NC(=O)c4ccco4)ccc3c(N)c2c1 [TCMDC-125004]	120.6
CCCCCCOc1ccc(C(=O)NCCCC2CCN(CCCCCNC(=O)C=Cc3ccc(Cl)c(Cl)c3)CC2)cc1 [TCMDC-139575]	7.423
COc1ccc2c(c1)CC(C)(C)NC2CCCCCCCCC1NC(C)(C)Cc2cc(OC)ccc21 (centres unmarked) [TCMDC-137935]	92.87
CC(C)(C)NS(=O)(=O)c1cc(C(=O)N2CCC(CCN3CCC(C(=O)c4ccc(F)cc4)CC3)(c3cccc(F)c3)CC2)c(Cl)cc1F [TCMDC-135885]	79.72
Nc1cc(C(F)(F)F)ccc1Cl [TCMDC-123950]	13.58
N#CC(c1ccc(Cl)cc1)c1ccc2c(C(F)(F)F)cc(C(F)(F)F)nc2n1 (centres unmarked) [TCMDC-124176]	9.763
O=C(/C=C/c1ccc(Cl)c(Cl)c1)NCCCCCN1CCCN(C(=S)Nc2ccc(Cl)c(Cl)c2)CC1 [TCMDC-135896]	-3.43
CCN(CC)CCCC(C)Nc1ccnc2ccc(-c3ccccc3)cc12 (centres unmarked) [TCMDC-123952]	41.59
CC(C)C(C(=O)n1ncc2c3c(N)nc(N)nc3ccc21)C(C)C [TCMDC-137333]	-35.38
COc1ccc(NC(=O)/C=C/c2ccccc2Cl)cc1OCCN1CCC(N2CCN(C)CC2)CC1 [TCMDC-140757]	11.04
NC1CCN(Cc2cccc(-c3ccc(-c4nc5ccc(F)cc5[nH]4)cc3)c2)C1 (stereo not drawn) [TCMDC-133853]	40.4
Cc1nnsc1C(=O)Nc1cccc(-c2ccc(-c3nc4cccc(C)c4[nH]3)s2)c1 [TCMDC-137091]	82.4
O=C(O)C(F)(F)F.O=C1CCCN1CCCNCc1cccc(-c2cccc(-c3nc4cc(C(F)(F)F)ccc4[nH]3)c2)c1 [TCMDC-132754]	-20.15
Cc1cc(N)c2cc(NC(=O)/C=C/c3ccccc3)ccc2n1 [TCMDC-139337]	92.06
CC(C)c1ccc(-c2nc3ncc(Cl)cc3[nH]2)cc1 [TCMDC-125093]	64.2
O=C(/C=C/c1ccc(Cl)c(Cl)c1)NCCCCCN1CCCN(C(=O)Nc2ccc(Cl)c(Cl)c2)CC1 [TCMDC-135759]	-47.93
Nc1nccc2ccc(-c3ccnc(NCc4cccnc4)n3)cc12 [TCMDC-136735]	-3.627
CC(C)(C)Nc1nc(Nc2cccc([N+](=O)[O-])c2)nc(-n2ccnc2)n1 [TCMDC-123695]	-24.43
COc1cc(NC(=O)Nc2cc(C)nc3ccccc23)cc(OC)c1 [TCMDC-139821]	78.53
COc1cc(C(=O)NC2CCc3ccccc32)cc(Cl)c1OC (centres unmarked) [TCMDC-124601]	17.65

SMILES	% Inhibition [%]
O=C(NC1CCC(CN2CCC(c3c[nH]c4ccccc34)CC2)CC1)c1csc(-c2cccc(Cl)c2Cl)n1 (centres unmarked) [TCMDC-140351]	-28.23
COc1ccc(C(=O)Nc2ccc3nc(N4CCCCC4)cc(C)c3c2)cc1OC [TCMDC-124422]	4.122
Cc1nc(-c2ccccc2)nc(N2CCN(C(=O)c3ccco3)CC2)c1Cc1ccccc1F [TCMDC-124778]	-3.417
Cc1ccc2nc(-c3ccccc3Nc3ccnc4cc(-c5nccs5)ccc34)[nH]c2c1 [TCMDC-138345]	108.2
Cc1cccc2c3c([nH]c12)C1(CCN(CCc2ccccc2)CC1)NC(C(=O)NCc1ccccc1)C3 (centres unmarked) [TCMDC-141245]	-39.36
Cc1cccc2nc(-c3ccc(-c4ccc(CNCc5cccc(N)c5)cc4)cc3)[nH]c12.O=C(O)C(F)(F)F [TCMDC-132938]	-30.59
CCCCCCCCCc1c(C)[nH]c2ccccc2c1=O [TCMDC-137268]	51.45
Cc1ccccc1OCC(=O)Nc1ccc(-c2nc3cc4ccccc4cc3[nH]2)cc1 [TCMDC-125670]	10.69
CN(C(=O)Cc1ccc(Cl)cc1)C1CCN(CCCCCNC(=O)/C=C/c2ccc(Cl)c(Cl)c2)CC1 [TCMDC-139988]	-15.24
OC1CCCN(Cc2ccc(-c3ccc(-c4nc5ccc(F)cc5[nH]4)s3)cc2)C1 (centres unmarked) [TCMDC-133821]	-16.69
CN1CCN(Cc2nc(-c3ccc4c(Nc5ccc(Oc6ccccc6)cc5)ccnc4c3)cs2)CC1 [TCMDC-138409]	54.56
CCN(CC)CCN(Cc1ccc(-c2ccc(C(F)(F)F)cc2)cc1)C(=O)Cn1c(CCc2cccc(F)c2F)nc(=O)c2cccnc21 [TCMDC-141013]	97.72
N#Cc1cccc(NC(=O)Nc2cccc(-c3cccc(-c4nc5ccccc5[nH]4)c3)c2)c1 [TCMDC-133193]	-45.89
CN(CCCNc1ccc(C(=O)Nc2ccc(C(F)(F)F)cc2)cc1[N+](=O)[O-])Cc1ccccc1 [TCMDC-125682]	-31.17
Cc1nc(N)nc(N)c1OCCCCOc1ccccc1 [TCMDC-131353]	-22.41
Cc1cc(N[C@@H](Cc2ccccc2)C(=O)Nc2ccccc2)nc(NCCc2ccccc2)n1 [TCMDC-134777]	63.66
N=C(N)NCCCN(Cc1ccccc1)c1ccc(Cl)cc1 [TCMDC-131839]	47.9
Clc1ccc(NC(=NCCCCCCCN=C(Nc2ccc(Cl)cc2)Nc2ccc(Cl)cc2)Nc2ccc(Cl)cc2)cc1 [TCMDC-137529]	128.8
Cc1cc(F)ccc1C1CCN(CCCCNC(=O)c2ccc(NC(=O)c3ccc(Cl)cc3)cc2)CC1 [TCMDC-138363]	13.4
CC(C)NC[C@@H](O)[C@H](Cc1ccccc1)NC(=O)c1cc2c3c(c1)c(C(C)C)cn3CCS(=O)(=O)N2C [TCMDC-135532]	49.45
O=c1cc(NCCCNCc2cc(F)cc(C(F)(F)F)c2)[nH]c2ccccc12 [TCMDC-139726]	25.21
COc1ccc(CNC2CCN(C)CC2)cc1-c1ccc(S(=O)(=O)NCC2CCCO2)s1 (stereo not drawn) [TCMDC-132478]	30.18

SMILES	% Inhibition [%]
O=C(Nc1cc(Cl)ccc1O)c1cc(-c2ccccc2O)no1 [TCMDC-125274]	-14.42
Cc1ccc(NC(=O)NC2CCN(c3ccnc4ccccc34)CC2)cc1 [TCMDC-133588]	13.19
Cc1ccc(O)c(-c2cc(C(=O)Nc3ccc(S(=O)(=O)N4CCCC(C)C4)cc3)[nH]n2)c1 (centres unmarked) [TCMDC-125202]	-32.7
COc1ccc2nccc(NCC3(O)CCC(NCc4cc5c(cn4)OCCO5)CC3)c2n1 (stereo not drawn) [TCMDC-134312]	-33.45
CN1CCN(CCCN(Cc2ccc(-c3ccc(CNCc4ccc5c(c4)OCO5)cc3)cc2)C(=O)Nc2ccccc2)CC1 [TCMDC-140607]	58.83
O=C(NCCN1CCCCC1)c1ccc(Nc2nccc(Nc3ccc(Oc4ccccc4)cc3)n2)cc1 [TCMDC-138608]	-29.44
COc1cc(C(=O)N2CCN(C(C)C)CC2)ccc1CN(C)CCCCN1CCN(c2cccc(Cl)c2Cl)CC1 [TCMDC-136506]	104.3
CCCCN(CCCC)Cc1cc2ccccc2cc1O [TCMDC-137590]	-20.89
Clc1ccc(-c2csc3ncnc(Cl)c23)cc1 [TCMDC-123811]	48.01
O=C(/C=C/c1ccc(Cl)c(Cl)c1)NCCCCCN1CCC(NC(=O)Nc2ccc(Br)cc2)CC1 [TCMDC-135728]	5.216
CCOc1cc2ncnc(Nc3ccc(OCc4ccccc4F)c(Cl)c3)c2cc1OCC [TCMDC-131914]	3.797
CN1CCN(CC(=O)Nc2ccc(-c3ccc(-c4nc5ccc(C(F)(F)F)cc5[nH]4)cc3)cc2)CC1 [TCMDC-136985]	-42.42
O=C(Nc1ccc(C(F)(F)F)cc1)c1ccc(NCCCN2CCCCCC2)c([N+](=O)[O-])c1 [TCMDC-125681]	11.61
CC(=O)Nc1ccc(OCCCN(Cc2ccccc2OC(F)(F)F)c2ccc(C(F)(F)F)c(C#N)c2)c(Cl)c1 [TCMDC-132789]	32.58
CCc1cn2c3c(cc(C(=O)N[C@@H](Cc4cccc(F)c4)[C@H](O)CNC4CCCCC4)cc13)N(C)S(=O)(=O)CC2 [TCMDC-135659]	47.1
NC(=O)c1cccc(Nc2nccc(Nc3ccc(Oc4ccc5ccccc5c4)cc3)n2)c1 [TCMDC-138600]	-22.11
Cn1cnc2c(SCc3ccc(OCc4ccccc4)cc3)ncnc21 [TCMDC-136496]	-19.47
COc1cc2nc(N3CCN(c4nc(N)c5cc(OC)c(OC)cc5n4)CC3)nc(N)c2cc1OC [TCMDC-123865]	116.7
CCOc1ccc(-c2nonc2NC(=O)c2ccccc2Cl)cc1OCC [TCMDC-125205]	48.31
NC(=NCCc1ccc(Cl)cc1)c1ccc(Cl)c(Cl)c1 [TCMDC-137459]	-9.34
CC1(C)N=C(N)N=C(N)N1OCCCCOc1ccc(Cl)cc1C1CCCCC1 [TCMDC-131659]	106.8
